Measured values reported in publication PMC9911399, “Two distinct binding modes provide the RNA-binding protein RbFox with extraordinary sequence specificity”.
Where a chain is given by its changes, count along the chain named. The full ranking holds about 16,000 sequences; the median of “ka relative to ugcaugu” is about 0.096, and the highest 2% start at about 0.35. The sample holds the highest values, similar sequences and a random draw of the others, so the mix is not that of the screen.

T1: RBFOX1 RRM RbFoxmut (Fox-RRM*) (Homo sapiens, UniProt Q9NWB1 109-208, R118D;E147R;N151S;E152T)
T1 sequence: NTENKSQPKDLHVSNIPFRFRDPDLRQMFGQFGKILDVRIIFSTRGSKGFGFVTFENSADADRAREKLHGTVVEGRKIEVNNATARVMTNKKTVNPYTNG

B1: UUACGGC (DNA:RNA)
RNA: GGGAGACCGGAAUUCAGAUUGUCCUUACGGCUUAAAUCCCGUCGUAGCCACCA
DNA 1: CAATCTGAATTCCGGTCTCCC
DNA 2: TGGTGGCTACGACGGGATT
B2: UUCGUUU (DNA:RNA)
RNA: B1 RNA with A27C, C28G, G29U, G30U, C31U
DNA 1: CAATCTGAATTCCGGTCTCCC
DNA 2: TGGTGGCTACGACGGGATT
B3: AAGUGAC (DNA:RNA)
RNA: B1 RNA with U25A, U26A, A27G, C28U, G30A
DNA 1: CAATCTGAATTCCGGTCTCCC
DNA 2: TGGTGGCTACGACGGGATT
B4: GAUGAAA (DNA:RNA)
RNA: GGGAGACCGGAAUUCAGAUUGUCCGAUGAAAUUAAAUCCCGUCGUAGCCACCA
DNA 1: CAATCTGAATTCCGGTCTCCC
DNA 2: TGGTGGCTACGACGGGATT
B5: ACAUGUU (DNA:RNA)
RNA: B1 RNA with U25A, U26C, C28U, G30U, C31U
DNA 1: CAATCTGAATTCCGGTCTCCC
DNA 2: TGGTGGCTACGACGGGATT
B6: CCGCCUC (DNA:RNA)
RNA: B1 RNA with U25C, U26C, A27G, G29C, G30U
DNA 1: CAATCTGAATTCCGGTCTCCC
DNA 2: TGGTGGCTACGACGGGATT
B7: GUGAAUC (DNA:RNA)
RNA: B4 RNA with A26U, U27G, G28A, A30U, A31C
DNA 1: CAATCTGAATTCCGGTCTCCC
DNA 2: TGGTGGCTACGACGGGATT
B8: GUGAUUC (DNA:RNA)
RNA: B1 RNA with U25G, A27G, C28A, G29U, G30U
DNA 1: CAATCTGAATTCCGGTCTCCC
DNA 2: TGGTGGCTACGACGGGATT
B9: GGUGAUU (DNA:RNA)
RNA: B4 RNA with A26G, A30U, A31U
DNA 1: CAATCTGAATTCCGGTCTCCC
DNA 2: TGGTGGCTACGACGGGATT
B10: GUGACUG (DNA:RNA)
RNA: B4 RNA with A26U, U27G, G28A, A29C, A30U, A31G
DNA 1: CAATCTGAATTCCGGTCTCCC
DNA 2: TGGTGGCTACGACGGGATT
B11: GCGUGAA (DNA:RNA)
RNA: B4 RNA with A26C, U27G, G28U, A29G
DNA 1: CAATCTGAATTCCGGTCTCCC
DNA 2: TGGTGGCTACGACGGGATT
B12: UUGACUG (DNA:RNA)
RNA: B1 RNA with A27G, C28A, G29C, G30U, C31G
DNA 1: CAATCTGAATTCCGGTCTCCC
DNA 2: TGGTGGCTACGACGGGATT
B13: GUCGUGA (DNA:RNA)
RNA: B4 RNA with A26U, U27C, A29U, A30G
DNA 1: CAATCTGAATTCCGGTCTCCC
DNA 2: TGGTGGCTACGACGGGATT
B14: GUGACCG (DNA:RNA)
RNA: B4 RNA with A26U, U27G, G28A, A29C, A30C, A31G
DNA 1: CAATCTGAATTCCGGTCTCCC
DNA 2: TGGTGGCTACGACGGGATT
B15: GGUGUGA (DNA:RNA)
RNA: B4 RNA with A26G, A29U, A30G
DNA 1: CAATCTGAATTCCGGTCTCCC
DNA 2: TGGTGGCTACGACGGGATT
B16: GUGAUUG (DNA:RNA)
RNA: B4 RNA with A26U, U27G, G28A, A29U, A30U, A31G
DNA 1: CAATCTGAATTCCGGTCTCCC
DNA 2: TGGTGGCTACGACGGGATT
B17: GGUGAUG (DNA:RNA)
RNA: B4 RNA with A26G, A30U, A31G
DNA 1: CAATCTGAATTCCGGTCTCCC
DNA 2: TGGTGGCTACGACGGGATT
B18: GUGAUCG (DNA:RNA)
RNA: B4 RNA with A26U, U27G, G28A, A29U, A30C, A31G
DNA 1: CAATCTGAATTCCGGTCTCCC
DNA 2: TGGTGGCTACGACGGGATT
B19: ACCUAUU (DNA:RNA)
RNA: B4 RNA with G25A, A26C, U27C, G28U, A30U, A31U
DNA 1: CAATCTGAATTCCGGTCTCCC
DNA 2: TGGTGGCTACGACGGGATT
B20: GCUCCGG (DNA:RNA)
RNA: B4 RNA with A26C, G28C, A29C, A30G, A31G
DNA 1: CAATCTGAATTCCGGTCTCCC
DNA 2: TGGTGGCTACGACGGGATT

The binders below were run against T1, RBFOX1 RRM RbFoxmut (Fox-RRM*) (assay: EMSA; HiTS-Eq, 1 nM pool, 10 min; buffer printed only for the single-RNA assays: 10 mM Tris pH 7.5, 150 mM NaCl, 3.4 mM EDTA, 0.001% NP-40, 30 C). Conditions: tags: His6 N-terminal (pET28a); label: 5' 32P.
How it was run: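 Purified RbFox RRM (wild type or mutant) was equilibrated for 10 min in 50 µL with 1 nM of a 5′-radiolabelled pool of RNA with 7 randomized nucleotides, its flanks annealed to DNA oligonucleotides, across increasing protein concentrations. Free RNA was separated by 8% native PAGE, excised, reverse-transcribed, PCR-barcoded and sequenced on an Illumina HiSeq 2500. Relative association constants came from read-count changes of each variant against the control reaction, normalised to the cognate motif.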

| Binder | binding signal |
| --- | --- |
| B1 | 0.0823 KA relative to UGCAUGU |
| B2 | 0.112 KA relative to UGCAUGU |
| B3 | 0.0758 KA relative to UGCAUGU |
| B4 | 0.0758 KA relative to UGCAUGU |
| B5 | 0.127 KA relative to UGCAUGU |
| B6 | 0.0617 KA relative to UGCAUGU |
| B7 | 0.42 KA relative to UGCAUGU |
| B8 | 0.159 KA relative to UGCAUGU |
| B9 | 0.0776 KA relative to UGCAUGU |
| B10 | 0.387 KA relative to UGCAUGU |
| B11 | 0.119 KA relative to UGCAUGU |
| B12 | 0.243 KA relative to UGCAUGU |
| B13 | 0.126 KA relative to UGCAUGU |
| B14 | 0.162 KA relative to UGCAUGU |
| B15 | 0.112 KA relative to UGCAUGU |
| B16 | 0.454 KA relative to UGCAUGU |
| B17 | 0.412 KA relative to UGCAUGU |
| B18 | 0.32 KA relative to UGCAUGU |
| B19 | 0.107 KA relative to UGCAUGU |
| B20 | 0.0646 KA relative to UGCAUGU |
